Measured values: PubChem BioAssay (NCATS)
Results filed as inconclusive are left out. The source made the active and inactive calls. The call rests on the fitted dose curve; in most records, active means well fitted inhibition curve with a large enough effect; inconclusive means small, poorly fitted or top-dose-only effect; inactive means no such curve, though single readings can be large or run the other way.

test: Primary qHTS for small molecule stabilizers of the endoplasmic reticulum resident proteome: Secreted ER Calcium Modulated Protein (SERCaMP) assay (AID 1508630); settings: SH-SY5Y GLuc-SERCaMP (Gaussia luciferase released on ER calcium loss) secretion, thapsigargin, luminescence; series mostly up to 38.4 µM; activity change, negative = inhibition: at the top concentration
How it was run: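 The SH-SY5Y reporter protocol was run at 3 concentrations up to 38.3 uM (primary) or 11 concentrations (follow-up): 16 h compound, 100 nM thapsigargin for 4 h, then extracellular luciferase luminescence.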
On the % scale 0 is the no-effect control and ±100 the full control effect.

| Structure (SMILES) | activity change, negative = inhibition | Potency |
| --- | --- | --- |
| CCCCCCCCCCCCCC[N+](C)(C)Cc1ccccc1 | 15.1% (inactive) | – |
| CC(=O)O[C@H]1C[C@@H]2CC[C@@H]3[C@H](CC[C@@]4(C)[C@H]3C[C@H]([N+]3(C)CCCCC3)[C@@H]4OC(C)=O)[C@@]2(C)C[C@@H]1N1CCCCC1 | -10.7% (inactive) | – |
| CC1=C(C(=O)O)N2C(=O)[C@@H](NC(=O)[C@H](N)c3ccccc3)[C@H]2SC1 | -22.6% (inactive) | – |
| NS(=O)(=O)c1cc2c(cc1Cl)NC(CC1CCCC1)NS2(=O)=O (stereo not given) | -22.9% (inactive) | – |
| NC(=S)N/N=C/c1cccnc1 | -24.3% (inactive) | – |
| C[C@H]1O[C@@H](O[C@H]2CC[C@@]3(C)[C@H](CC[C@@H]4[C@@H]3C[C@@H](O)[C@]3(C)[C@@H](C5=CC(=O)OC5)CC[C@]43O)C2)C[C@H](O)[C@@H]1O[C@H]1C[C@H](O)[C@H](O[C@H]2C[C@H](O)[C@H](O[C@@H]3O[C@H](CO)[C@@H](O)[C@H](O)[C@H]3O)[C@@H](C)O2)[C@@H](C)O1 | 59.9% (inactive) | – |
| CCCCCN=C(N)N/N=C/c1c[nH]c2ccc(OC)cc12 | 313% (inactive) | – |
| C#C[C@]1(OC(C)=O)CC[C@H]2[C@@H]3CCC4=C/C(=N/O)CC[C@@H]4[C@H]3CC[C@@]21CC | 11.4% (inactive) | – |
| CC1(COc2ccc(CC3SC(=O)NC3=O)cc2)CCCCC1 (stereo not given) | – | inactive |
| CCN(CC)CCOc1ccccc1C(=O)CCc1ccccc1 | -23% (inactive) | – |
| Oc1c(Cl)cc(Cl)c(Cl)c1Cc1c(O)c(Cl)cc(Cl)c1Cl | -29.9% (inactive) | – |
| Cc1ccccc1OCC(O)CO (stereo not given) | -8.66% (inactive) | – |
| Nc1nc(N)c(-c2ccccc2)s1 | -16.1% (inactive) | – |
| CCOC(=O)c1ccc(N)cc1 | -13.3% (inactive) | – |
| CC(C)=CCOc1ccc(/C=C/C(=O)c2ccc(OCC=C(C)C)cc2OCC(=O)O)cc1 | 26.3% (inactive) | – |
